# Data published in PubChem BioAssay (NCI).
# About 83,000 compounds went through this panel and 20% of them were active in at least one assay; those are over-represented in the sample as a whole.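 Cell lines were cultured in 96-well plates, exposed to a single compound concentration, and assessed for percent growth 48 hours later.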 Activity calls are given as the source filed them. The calls were made as follows: active = growth percent below 10; inactive = the rest.
# System: UACC-62 melanoma
# Assay: NCI-60 one-dose screen, 48 h (100 = growth as untreated, 0 = no growth, -100 = all killed)
# Details: 10 µM unless noted
row,Compound,growth
1,Nc1ncnc2c1ncn2C1OC(COC(c2ccccc2)(c2ccccc2)c2ccccc2)C(O)C1O (stereo unspecified),95.6% (inactive)
2,O=C(Nc1ccc(-n2cc(-c3ccncc3)c(-c3ccc(O)c(Cl)c3)n2)cc1)c1cc(C(F)(F)F)cc(C(F)(F)F)c1,71.2% (inactive)
3,CN1C(=O)C2(SCC(C(=O)NCC(=O)OC(C)(C)C)N2C(=O)C2CCCCC2)c2ccccc21 (stereo unspecified),91.8% (inactive)
4,CCC1S/C(=N\N=C(/C)c2cc3ccccc3o2)N(c2ccccc2)C1=O (stereo unspecified),79.5% (inactive)
5,CC(C)(C)OC(=O)NCc1cccc(N=C=S)c1,14.2% (inactive)
6,CCOc1ccc(NC(=O)Nc2cc(C(C)C)ccc2C)cc1,80% (inactive)
7,O=C(NCCNc1nccc(-c2c(-c3cccc(O)c3)nc3sccn23)n1)Nc1cccc(C(F)(F)F)c1,29.4% (inactive)
8,C=C1c2c(Cl)ccc(O)c2C(O)=C2C(=O)[C@]3(O)C(O)=C(C(N)=O)C(=O)[C@@H](N(C)C)[C@@H]3[C@@H](O)[C@H]12,7.11% (active)
9,CCN(CC)CCN1C(=O)c2c(c3c4ccccc4[nH]c3c3[nH]c4ccccc4c23)C1=O,87.2% (inactive)
10,O=C1OC(c2ccc(-c3ccccc3)cc2)=C/C1=C/C=C/c1ccccc1,96.8% (inactive)
11,O=[N+]([O-])c1ccc(NS(=O)(=O)c2cc(Cl)ccc2Cl)c2ccccc12,17.1% (inactive)
12,O=C(NCCNc1nccc(-c2c(-c3cccc(O)c3)nc3sccn23)n1)c1ccccc1,0.903% (active)
13,NS(=O)(=O)c1ccc(CCN2C(=O)/C(=C\c3ccc(Cl)cc3)C=C2c2ccc(Oc3ccccc3)cc2)cc1,68.8% (inactive)
14,Cc1cn([C@]2(CF)O[C@H](CO)C2C)c(=O)[nH]c1=O (stereo partly specified),122% (inactive)
15,CC(Cc1cccc(C(F)(F)F)c1)NCCOC(=O)c1ccccc1 (stereo unspecified),102% (inactive)
16,CCCCN(CCCC)c1ccc(C(=N)c2ccc(N(C)C)cc2)cc1,-71.9% (active)
17,COC(=O)/C=C/C(=O)c1cc(C)cc(C)c1O,106% (inactive)
18,O=C1C(Cl)=C(Nc2ccccc2)C(=O)C(Cl)=C1Nc1ccccc1,111% (inactive)

row,Compound,growth
1,CC1(C)Cc2c(Br)c(Br)c(Br)c(OCC(O)CN3CCN(c4ccccn4)CC3)c2O1 (stereo unspecified),92.9% (inactive)
2,Cc1ccc(-c2cn3cc([N+](=O)[O-])ccc3n2)cc1,82.6% (inactive)
3,CCCOC(=O)c1ccc([N+](=O)[O-])o1,104% (inactive)
4,CCOC(=O)CSc1nnc(-c2cc3c([nH]c4ccccc43)c(-c3cccc(O)c3)n2)n1-c1ccc(C)cc1,85.2% (inactive)
5,O=C(NCCNc1nccc(-c2c(-c3cccc(O)c3)nc3sccn23)n1)c1ccc(N2CCOCC2)c(C(F)(F)F)c1,5.88% (active)
6,COc1ccc(-c2nn(-c3cccc(Cl)c3)cc2-c2cc(-c3ccc(Br)cc3)[nH]c(=O)c2C#N)cc1,88% (inactive)
7,Clc1ccc2c(NCCNc3nc(Cl)nc4ccccc34)ccnc2c1,-89.6% (active)
8,COc1ccc2c(c1)/C(=C/c1c(-c3cc(OC)c(OC)c(OC)c3Br)nc3sccn13)C(=O)N2,69.2% (inactive)
9,COc1ccccc1N1CCN(CCCOc2ccc(OCCCN3CCN(c4ccccc4OC)CC3)c(C(=O)c3cc(OC)c(OC)c(OC)c3)c2)CC1,109% (inactive)
10,C=C1C(=O)O[C@H]2[C@H]1CC/C(COC(=O)CCCC(=O)OC/C1=C/CC[C@@]3(C)O[C@H]3[C@H]3OC(=O)C(=C)[C@@H]3CC1)=C\CC[C@@]1(C)O[C@@H]21,-18.7% (active)
11,O=C(Cn1c2ccccc2c2ccncc21)N/N=C/c1cc(O)c(O)c(O)c1,103% (inactive)
12,C=C1C(=O)O[C@H]2[C@H]1CC/C(COC(=O)c1ccc(C#N)cc1)=C\CC[C@@]1(C)O[C@@H]21,-25.2% (active)
13,C=CC(C)(O)CCC1C(=C)CCC2C(C)(C)CCCC12C (stereo unspecified),95.5% (inactive)
14,O=c1nc(N2CCOCC2)oc2c(-c3cccc4ccccc34)cccc12,54.4% (inactive)
15,CC(=O)c1ccc2c(c1)C1C=CCC1[C@H](c1cc3c(cc1Br)OCO3)N2 (stereo partly specified),34.6% (inactive)
16,COc1cc2c(cc1OC)-c1c(oc3c4c(ccc3c1=O)OC(C)(C)C=C4)CO2,61.1% (inactive)
17,NN=C(c1ccc(Cl)cc1)c1ccc(Cl)cc1,100% (inactive)
18,CCCCCCCCCCCC(=O)OCCNC(=O)C[n+]1ccccc1,104% (inactive)
